{"source": "ChEMBL document CHEMBL4513216", "about": "“Probing the Open Global Health Chemical Diversity Library for Multistage-Active Starting Points for Next-Generation Antimalarials” (ACS Infect Dis, 2020)", "note": "Out of some 65,000 compounds screened, about 2,100 (3.2%) showed an effect of 50% or more. The median lay at about -52%. This excerpt belongs to a sample that is enriched for strong results.", "data": [{"system": "Plasmodium falciparum", "assay": "Screen against P. falciparum Asexual Blood Stage (ABS), at 5uM", "format": "functional, Dd2", "details": "tested at 5 uM", "units": {"INHIBITION": "%"}, "values": [{"smiles": "O=C(Cc1ccc(O)c(F)c1)N1CCN(CC2CC2)[C@@H]2CS(=O)(=O)C[C@@H]21", "INHIBITION": -78.4}, {"smiles": "Cc1ccc(CN2CCC3(CC2)CCN(Cc2ccco2)CC3)cc1", "INHIBITION": 91.7}, {"smiles": "C1CCC(c2nc3c(c(N4CCN5CCCC5C4)n2)CCNCC3)C1", "note": "(stereo unspecified)", "INHIBITION": 77.4}, {"smiles": "Cc1nnc(N2CC[C@@H](OCC3CC3)[C@@H](Cc3ccccc3)C2)s1", "INHIBITION": 84.8}, {"smiles": "O=C(Cc1ccccn1)N1CCN2C[C@H](Oc3cccc(F)c3)C[C@H]2C1", "INHIBITION": -85.6}, {"smiles": "COCCN1CCC2(C1)CN(c1ncccn1)C2", "INHIBITION": -85.3}, {"smiles": "O=C(NCCc1ccccn1)[C@@]12CCO[C@@H]1CCN(CC1CC1)C2", "INHIBITION": 30.8}, {"smiles": "Cc1cc(C(C)NCCN2CCC(N(C)C)CC2)c(C)s1", "note": "(stereo unspecified)", "INHIBITION": 81.6}, {"smiles": "NC(=O)N1C[C@H]2CN(Cc3nccs3)C[C@H]2C1", "INHIBITION": -12}, {"smiles": "COCCOc1ccccc1CNCC1COC2(CCCC2)O1", "note": "(stereo unspecified)", "INHIBITION": 74.3}, {"smiles": "Cc1ccc(Cl)cc1N1CCC(CNC(=O)CCn2ccnc2)C1", "note": "(stereo unspecified)", "INHIBITION": 84.2}, {"smiles": "COc1cccc(CNC(C)Cn2cccn2)c1OC", "note": "(stereo unspecified)", "INHIBITION": -22.3}, {"smiles": "c1cnc(N2CCOCC3(CNCCO3)C2)nc1", "note": "(stereo unspecified)", "INHIBITION": -4.23}, {"smiles": "CC(Cn1cccn1)NCC(=O)NCCc1cccs1", "note": "(stereo unspecified)", "INHIBITION": -8.14}, {"smiles": "CN(C)CCN1CCN(Cc2nccs2)Cc2cccnc21", "INHIBITION": 5.69}, {"smiles": "CCCN1CCCC(O)(c2nc(C)c(COc3ccccc3)s2)CC1", "note": "(stereo unspecified)", "INHIBITION": 83.2}, {"smiles": "NC(=O)CN1CCCN(C(=O)Cc2ccc(Br)cc2)CC1", "INHIBITION": -114}, {"smiles": "Cc1nc2c(c(NCc3ccc(-c4ccccn4)s3)n1)CCNCC2", "INHIBITION": 73.6}, {"smiles": "CN1CCN(Cc2ccoc2)Cc2cccnc21", "INHIBITION": -116}, {"smiles": "CO[C@@H]1CCN(S(=O)(=O)N(C)C)[C@@H]2CN(Cc3ccncc3)C[C@@H]21", "INHIBITION": -53.3}, {"smiles": "CC(NCc1ccc(OCC(N)=O)cc1)c1ccc2c(c1)CCCC2", "note": "(stereo unspecified)", "INHIBITION": 73.4}, {"smiles": "CN(C)CC(=O)N1CCC2(CCc3cc(-c4cccnc4)ccc32)CC1", "INHIBITION": 80.1}, {"smiles": "Cc1nn(-c2ccc(C(=O)O)cc2)c2c1C(c1cccs1)SCC(=O)N2", "note": "(stereo unspecified)", "INHIBITION": -57.4}, {"smiles": "Cc1ccc(Cl)cc1-n1nnnc1C1(N2CCCC2)CCCCC1", "INHIBITION": -125}, {"smiles": "Cc1cc(-c2ccc(C(C)N3CCCCC3)cc2)cnc1N", "note": "(stereo unspecified)", "INHIBITION": 91}, {"smiles": "Cc1cnn(CCNCc2csc(-c3ccsc3)n2)c1", "INHIBITION": 72.3}, {"smiles": "O=C(Nc1ccc(F)cc1)N1CCC(CO)(Nc2ccccc2)CC1", "INHIBITION": -40.85}, {"smiles": "CCCN1CC[C@@H]2OC[C@H](C(=O)Nc3cccnc3)C[C@@H]2C1", "INHIBITION": -131}, {"smiles": "COc1cc(OC)cc(C2SCC(=O)Nc3ccsc32)c1", "note": "(stereo unspecified)", "INHIBITION": -38.5}, {"smiles": "CCN1CCc2c(cccc2NC(=O)N(C)C2CCSC2)C1", "note": "(stereo unspecified)", "INHIBITION": -40.2}, {"smiles": "Cc1cnn(CC(C)NCc2ccc(C#N)cc2)c1", "note": "(stereo unspecified)", "INHIBITION": -64.7}, {"smiles": "Cc1nn(CCNC(C)Cn2ccnc2)c(C)c1Cl", "note": "(stereo unspecified)", "INHIBITION": 0.358}, {"smiles": "Cc1ccc(CN2CC3(CCN(C(=O)c4cccnc4)C3)C2)o1", "INHIBITION": -143}, {"smiles": "Cc1cccc(CN2C[C@@H]3COC[C@H](NS(C)(=O)=O)[C@@H]3C2)n1", "INHIBITION": -96.6}, {"smiles": "O=C(C1CC2(CCNCC2)CN1)N1CCN(c2cccc(Cl)c2Cl)CC1", "note": "(stereo unspecified)", "INHIBITION": 79.2}, {"smiles": "O=c1[nH]c(NC2CCCC2)nc2nccc(-c3ccco3)c12", "INHIBITION": 72.4}, {"smiles": "CC(C)N1CCC2(CCCNC2)C1=O", "note": "(stereo unspecified)", "INHIBITION": 25.4}, {"smiles": "Cc1cccc(CN2CCC(NCC3CNc4cc(C)nn4C3)CC2)c1", "note": "(stereo unspecified)", "INHIBITION": 86.5}, {"smiles": "CN1CCN(Cc2ccsc2)Cc2cccnc21", "INHIBITION": -81}, {"smiles": "Cc1[nH]c2c(F)cccc2c1CC(=O)N1CCN(C2CCSCC2)CC1", "INHIBITION": -8.93}, {"smiles": "c1cc(CN2CCSC3(CCCCC3)C2)no1", "INHIBITION": -170}, {"smiles": "O=C(CC[C@@H]1CCCN2CCCC[C@H]12)NCCc1cc(O)ncn1", "INHIBITION": -119}, {"smiles": "O=C(Nc1cccnc1)[C@H]1COC[C@H]2CN(C3CCCC3)C[C@H]21", "INHIBITION": 12.5}, {"smiles": "CC(C)N1C(=O)C2(CCN(C)CC2)c2cc(F)ccc21", "INHIBITION": -10.7}, {"smiles": "c1ccc(OC[C@]23COC[C@H]2CN(C2CCOCC2)C3)nc1", "INHIBITION": 2.04}, {"smiles": "Nc1cc(-c2c[nH]nc2C2CCCN2CCCc2ccccc2)ccn1", "note": "(stereo unspecified)", "INHIBITION": 77.3}, {"smiles": "O=C1CSC(c2ccsc2)c2sccc2N1", "note": "(stereo unspecified)", "INHIBITION": -15.7}, {"smiles": "CN1CCC(n2cc3nc(N)[nH]cc-3c2=O)CC1", "INHIBITION": -44.7}, {"smiles": "CC(C)N1CCC2(CCCN(c3nccc(C(F)(F)F)n3)C2)CC1", "INHIBITION": 81.9}, {"smiles": "Cc1n[nH]c2c1C(c1cccnc1)SCC(=O)N2", "note": "(stereo unspecified)", "INHIBITION": -32.5}, {"smiles": "CCN1CCC2(CCC1=O)CN(c1nccc(N)n1)CCN2C", "note": "(stereo unspecified)", "INHIBITION": -4.03}, {"smiles": "CCN1CCN(c2ccc(F)cc2C(C)NCc2ccccn2)CC1", "note": "(stereo unspecified)", "INHIBITION": 85.6}, {"smiles": "COc1ccccc1C1(CNCc2ccc(C#N)cc2)CCOCC1", "INHIBITION": 76.6}, {"smiles": "CCc1cnc(N)nc1NC(C)c1ccc(C)c(C)c1", "note": "(stereo unspecified)", "INHIBITION": 73.8}, {"smiles": "Cc1cc(N(C)C)nc(N2CCCC2c2cccnc2)n1", "note": "(stereo unspecified)", "INHIBITION": -15.1}, {"smiles": "Cc1cc(CN2C[C@H]3CCC[C@@]3(COCc3csc(C)n3)C2)no1", "INHIBITION": 14.2}, {"smiles": "CN(c1ncnc2ccccc12)C1CCCN(c2cccnn2)C1", "note": "(stereo unspecified)", "INHIBITION": 74.4}, {"smiles": "Cc1ccccc1CNCC(O)c1ccc(OC(C)C)cc1", "note": "(stereo unspecified)", "INHIBITION": 92.4}, {"smiles": "O=C(c1cc(F)cc(F)c1)N1C[C@H]2CNC[C@H]2C1", "INHIBITION": 1.31}, {"smiles": "COc1ccc(CNC(=O)C2=NN(c3ccc(C)cc3)C(=O)CN2)cc1", "INHIBITION": 75}, {"smiles": "CCc1noc(CC)c1CC(=O)N1CCCC(N2CCCCC2)C1", "note": "(stereo unspecified)", "INHIBITION": -22.8}, {"smiles": "CC[C@H]1CN2CC[C@H]1C[C@@H]2CNC(=O)NC1CCCCC1", "INHIBITION": -27.6}, {"smiles": "N#Cc1ccc(S(=O)(=O)NCCn2ccnc2)cc1Cl", "INHIBITION": -39.2}, {"smiles": "Cc1cccnc1CCNC(=O)[C@@]12CNC[C@@H]1CN(S(C)(=O)=O)C2", "INHIBITION": -50.4}, {"smiles": "CCc1ccc(CN2C[C@H](OC)[C@H]3COC[C@H]32)o1", "INHIBITION": -53}, {"smiles": "COCCN1CCC2(COCc3cnc(N4CCOCC4)nc32)C1", "note": "(stereo unspecified)", "INHIBITION": -18.1}, {"smiles": "CCc1cc(N2CCC(NC3CN4CCC3CC4)CC2)nc(N(C)C)n1", "note": "(stereo unspecified)", "INHIBITION": -25.1}, {"smiles": "c1cncc(OC[C@@H]2CCC[C@@]23CN(Cc2nccs2)CCO3)c1", "INHIBITION": -85.2}, {"smiles": "CN(C)[C@@H]1CCN(C(=O)Cc2ccc(F)cc2)[C@H]1Cc1ccncc1", "INHIBITION": 5.44}, {"smiles": "CC(Cn1cncn1)NCc1n[nH]c2c1CCCCC2", "note": "(stereo unspecified)", "INHIBITION": -49.3}, {"smiles": "CC(C)n1[nH]c(=O)c2c1NC(=O)CSC2c1cccc(OCC(N)=O)c1", "note": "(stereo unspecified)", "INHIBITION": -96.5}]}]}
